Most compounds without a hit are left out; they make up all but 7.9% or so of the library.
SW480 rerep: A quantitative high throughput screen for small molecules that induce DNA re-replication in SW480 colon adenocarcinoma cells. SW480 DNA re-replication, Hoechst DNA content imaging, 48 h. Potency, µM (series often up to 46.1 µM), without a hit: at the highest dose re-replication activation, actives largely listed as activators. 340,000 tested, 1.8% active; note: % of control where 0% means no effect; nearly all actives have a fitted effect of over 55% in size
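250 cells/well; 23 nL cpd via pin tool; 48 hr, 37 C, 5% CO2; Hoechst 40 min; imager read of total nuclear intensity, ex 405/em 500-530 nm.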
MCF10A rereplic: A quantitative high throughput screen for small molecules that induce DNA re-replication in MCF 10a normal breast cells. MCF 10A DNA re-replication, Hoechst nuclear intensity, 48 h. Potency, µM (highest dose often 46.1 µM), without a hit: top-dose activity, positive = re-replication, hits mostly activators. 350,000 tested, 2.9% active. AID 624296, 2012; note: % of control where 0% means no effect; nearly all actives have a fitted effect of over 50% in size
HT1080 IDH1KD tx: qHTS for induction of synthetic lethality in tumor cells producing 2HG: qHTS for the HT-1080-IDH1KD cell line; HT-1080 IDH1 knockdown viability, ATP luminescence, 48 h; Potency, µM (doses to about 46.1 µM), without a hit: at the top dose activity, negative = toxicity, most hits filed as cytotoxic; 360,000 tested, 2% active;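 note: 0% = DMSO wells and -100% = cell-free medium wells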
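% activity derives from luminescence (CellTiter-Glo), normalised to DMSO and no-cell wells. HT-1080-IDH1KD cells, 750/well, had 48 h compound exposure at 37 °C.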
HT1080NT lethal: qHTS for induction of synthetic lethality in tumor cells producing 2HG: qHTS for the HT-1080-NT fibrosarcoma cell line; HT-1080-NT fibrosarcoma viability, CellTiter-Glo ATP luminescence, 48 h; Potency, µM (top dose mostly 46.1 µM), inactives show at the highest dose activity, negative = less viability, usual class: cytotoxic; 360,000 tested, 1.6% active; AID 686970, 2013;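 note: NT is the 2HG producing partner of a matched IDH1 knockdown line; 0% = DMSO-treated cells and -100% = media-only wells without cells; nearly all actives have a fitted effect of over 55% in size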
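Compounds were tested in concentration-response format on HT-1080-NT cells for 48 hours at 37 degrees C. Cell viability came from CellTiter-Glo luminescence; curves were classified by r2, response magnitude and activity.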
KB-V1 MDR tox: qHTS assay for MDR1-selective chemotherapeutics: Primary screen using the drug-selected MDR subline cells KB-V1; Potency, µM (doses to about 46.1 µM), usual class: cytotoxic; 400,000 tested, 3.4% active; KB-V1 MDR cells viability, CellTiter-Glo, 72 h; note: % is set by controls: 0 for no effect and ±100 for the full control effect; nearly all actives have a fitted effect of over 60% in size
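KB-V1, DMEM (no phenol red) + 10% FBS; cpd pin-transferred, titration series; 72 h, 37 degrees C; CellTiter-Glo, luminescence. Data normalized, curve-fit.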
KB-3-1 cytotox: qHTS assay for MDR1-selective chemotherapeutics: Primary screen using the parental adenocarcinoma cell KB-3-1; KB-3-1 viability, CellTiter-Glo ATP luminescence, 72 h; Potency, µM (doses to about 46.1 µM), usual class: cytotoxic; 400,000 tested, 1.4% active; AID 1347075, 2019; note: % is set by controls: 0 for no effect and ±100 for the full control effect; nearly all actives have a fitted effect of over 60% in size
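Viability of parental KB-3-1 cells, measured by CellTiter-Glo luminescence, followed a 72 h incubation at 37 °C with pinned compounds in phenol-red-free DMEM containing 10% FBS.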
Active calls of the source: *; i = inactive; ? = inconclusive; / = no result shown; [ ] = dose if it differs, or a comment. Calls come from the whole dose curve; as a rule, active = well fitted curve in the direction sought with a large enough effect; inconclusive = small, poorly fitted or top-dose-only effect, or another doubt; inactive = no such curve, though single readings can be large; an effect the other way counts as inactive or inconclusive. Potency is the fitted concentration of half-maximal effect.

SMILES | SW480 rerep | MCF10A rereplic | HT1080 IDH1KD tx | HT1080NT lethal | KB-V1 MDR tox | KB-3-1 cytotox
Cc1ccc(NC(=S)NCC(C)CSc2ccc(Cl)cc2)cc1 (stereo not given) | ? | 18% | 1% | 2% | i | i
Cc1ccc(Nc2nc(N)nc(CCl)n2)cc1 | -21% | ? | 8.2µM* | 2.3µM* | ? | ?
O=C(COc1ccc2c(c1)CCC2)N1CCc2ccccc21 | ? | 26µM* | -3% | -11% | i | i
COc1cc(OC)c(NC(=O)CN2CCCN(Cc3ccccc3C)S2(=O)=O)cc1Cl | / | / | / | / | i | i
COc1ccc(CCNC(=O)C2CCCN(S(C)(=O)=O)C2)cc1 (stereo not given) | -2% | -4% | -5% | -1% | i | i
CC1=C(C(=O)N2CCOCC2)CC(CC(=O)NCCc2ccccn2)C(=O)N1CCC1=CCCCC1 (stereo not given) | / | / | 12% | 19% | i | i
CNC(=O)NC(=O)C(C)OC(=O)c1c2c(nc3ccccc13)/C(=C/c1cccs1)CC2 (stereo not given) | ? | ? | -8% | -2% | 5.2µM* | ?
CCOc1ccc(NC(=O)C(=O)NCCN2CCN(S(=O)(=O)c3ccccc3)CC2)cc1 | -3% | 1% | ? | 10% | i | i
CC(=O)NC1CC2CCCC(C1)N2C(=O)Nc1cccc(C(C)=O)c1 (stereo not given) | -10% | -2% | -2% | 5% | i | i
Cc1noc(/C=C/c2nn(C)cc2Cl)c1[N+](=O)[O-] | ? | 21µM* | ? | -28% | ? | ?
COc1ccc(-n2nc([N+](=O)[O-])c(=NCCc3ccc(C)cc3)n2O)cc1 | 1% | 7% | -2% | 5% | i | i
Cc1ccc(Sc2ccc(N3CCCC(C(=O)Nc4ccc(F)c(Cl)c4)C3)nn2)cc1 (stereo not given) | / | / | / | / | i | i
CCCCCCn1c(=O)n2n(c1=O)[C@@H]1CN(S(=O)(=O)c3ccc(C)cc3)C[C@]1(O)[C@@H](OC(=O)NCC1CCCCC1)C2 | / | / | ? | ? | i | ?
COC(=O)C1=C(N)N(c2ccccc2F)C2=C(C(=O)CC(C)(C)C2)C1c1ccc(OC)c(OC)c1 (stereo not given) | ? | 5% | -19% | 0% | 4.6µM* | ?
CCOC(=O)N(O)c1ccc(C=Cc2ccccc2)cc1 | 12µM* | ? | 0% | 3% | 21µM* | ?
Cc1cc(C)c(C(=O)COC(=O)c2cccc(S(=O)(=O)N3CCOCC3)c2)cc1C | / | / | 2% | -1% | i | i
CC(=O)N/N=C/c1cc([N+](=O)[O-])ccc1OCCOc1ccccc1 | 21µM* | 4% | -3% | -10% | i | i
CC(=O)Nc1cccc(-c2ccnc3c2CC(C(=O)NCc2cccc(Cl)c2)O3)c1 (stereo not given) | / | / | ? | ? | i | ?
COc1ccc(OC)c(/C=N/NC(=O)c2[nH]nc3c2CCc2ccccc2-3)c1 | ? | 23µM* | -8% | -10% | i | i
O=C1/C(=C/c2ccccc2[N+](=O)[O-])COc2ccccc21 | -349%[1.84 µM] | ? | 18µM* | 8.2µM* | i | i
COc1ccccc1/C=C\C(=O)NCC(=O)N/N=C/c1cccc(OC)c1O | ? | 3% | 15µM* | ? | i | ?
CCCCn1nnnc1C(c1cc2ccccc2o1)N(C)Cc1ccc(Cl)cc1 (stereo not given) | / | / | -20% | -10% | i | i
OC(Cc1ccccc1Br)c1ncc(-c2ccc(Cl)cc2)[nH]1 (stereo not given) | / | / | 21µM* | ? | ? | i

Screens as filed in PubChem BioAssay.
